ELG1 DNA repair – qHTS screen for small molecules that inhibit ELG1-dependent DNA repair in human embryonic kidney (HEK293T) cells expressing luciferase-tagged ELG1. HEK293T ELG1-luciferase reporter, luminescence, 16 h; DNA damage induced by 5-fluorouridine. Potency, µM (highest dose often 46.1 µM), for the others: top-dose activity change, negative = inhibition, usual class: inhibitors. actives 2.3% (n = 330,000). AID 504467, 2011; further: potency means the concentration at half of the fitted maximal effect; nearly all actives have a fitted effect of over 55% in size
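DMSO vehicle served as the neutral condition. Each well held 2,000 cells given 5-fluorouridine plus compound; after 16 hr at 37 °C/5% CO2, ONE-Glo was added and luciferase measured 30 min later.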
Giardia killer – Small Molecules that selectively kill Giardia lamblia: qHTS; activity change, % at 7.66 µM, hits read low; Giardia lamblia trophozoite viability; actives 0.15% (n = 340,000); in the data active means activity change below about -80%; inconclusive means between about -30% and that limit;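 further: parasites exposed to compound for two days anaerobically before the ATP read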
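Viability, read as ATP luminescence: trophozoites at 100 cells/well, compound added, 48 hrs anaerobic at 37 deg C, then 15-30 min room-temperature development before reading.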
DT40 TDP1 CPT – qHTS for Inhibitors of human tyrosyl-DNA phosphodiesterase 1 (TDP1): qHTS in cells in presence of CPT; chicken DT40 Tdp1-/-;hTDP1 cells + 20 nM CPT, ATP luminescence, 48 h; Potency, µM (doses to about 46.2 µM), without a hit: at the top dose activity change, negative = growth inhibition, hits mostly inhibitors; actives 12% (n = 420,000); AID 686979, 2013; further: potency means the concentration at half of the fitted maximal effect; nearly all actives have a fitted effect of over 55% in size
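Chicken DT40 Tdp1-/- cells stably complemented with human TDP1 were seeded at 400 cells/well in medium containing 20 nM camptothecin, exposed to pin-transferred compounds, and grown at 37 °C for at least 48 hr. Viability was read as ATP luminescence.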
TDP1 inh – qHTS Assay for Inhibitors of Tyrosyl-DNA Phosphodiesterase (TDP1); Tyrosyl-DNA phosphodiesterase 1 (Homo sapiens), Q9NUW8; recombinant TDP1, AlphaScreen DNA substrate cleavage; Potency, µM (titrated, usually from 130 µM), without a hit: at the top dose activity change, negative = inhibition, most hits filed as inhibitors; actives 0.28% (n = 350,000); AID 485290, 2010; further: potency means the concentration at half of the fitted maximal effect; nearly all actives have a fitted effect of over 40% in size
Target sequence (Q9NUW8 whole entry, looked up): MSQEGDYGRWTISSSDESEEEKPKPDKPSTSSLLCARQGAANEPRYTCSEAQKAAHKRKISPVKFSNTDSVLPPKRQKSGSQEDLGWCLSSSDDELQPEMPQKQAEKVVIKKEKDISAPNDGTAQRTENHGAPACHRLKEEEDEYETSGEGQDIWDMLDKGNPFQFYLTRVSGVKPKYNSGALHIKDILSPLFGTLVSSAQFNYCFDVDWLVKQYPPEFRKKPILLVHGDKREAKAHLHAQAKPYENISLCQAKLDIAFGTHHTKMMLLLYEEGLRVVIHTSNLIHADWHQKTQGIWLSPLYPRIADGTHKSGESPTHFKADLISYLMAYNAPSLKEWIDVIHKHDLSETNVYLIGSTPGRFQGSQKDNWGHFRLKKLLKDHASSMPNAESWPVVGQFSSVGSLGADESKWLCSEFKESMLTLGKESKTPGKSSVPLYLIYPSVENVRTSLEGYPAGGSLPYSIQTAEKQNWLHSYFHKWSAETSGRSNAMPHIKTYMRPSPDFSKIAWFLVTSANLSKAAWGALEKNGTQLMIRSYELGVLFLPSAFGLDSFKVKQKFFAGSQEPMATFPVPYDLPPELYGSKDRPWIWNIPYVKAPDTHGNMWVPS
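E. coli-derived human Tdp1, 1 nM final. Cpd preinc 15 min RT; substrate 15 nM final, 5 min RT; AS bead mix 10 ug/ml final, 10 min RT. Signal loss = tyrosine-FITC cleavage. No-enzyme wells = max signal.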
TDP1 cell noCPT – qHTS for Inhibitors of human tyrosyl-DNA phosphodiesterase 1 (TDP1): qHTS in cells in absence of CPT. Potency, µM (titrated, usually from 46.2 µM), for inactives: at the highest dose activity change, negative = growth inhibition, hits mostly inhibitors. DT40 Tdp1-/- hTDP1 cells, no CPT, ATP luminescence, 48 h. AID 686978, 2013. actives 15% (n = 420,000); further: potency means the concentration at half of the fitted maximal effect; nearly all actives have a fitted effect of over 55% in size
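Luminescent ATP content (CellTiter-Glo) served as the growth readout. Knockout chicken DT40 cells expressing human TDP1 were exposed to compounds without camptothecin for a minimum 48 hr at 37 °C.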
IL-1B inflam inh – qHTS for Inhibitors of Inflammasome Signaling: IL-1-beta AlphaLISA Primary Screen; activity change, % at 57.5 µM; actives 4.7% (n = 360,000); THP-1 LPS/ATP IL-1B secretion, AlphaLISA, 16 h; stronger effect = lower value; in the data active means activity change below about -50%; inconclusive means mostly about -30% to -49%
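THP-1 cells pretreated 1 hr with compounds (up to 57.5 uM final), then stimulated with LPS (250 ng/mL final) plus ATP (1.25 mM final); secreted IL-1B measured by AlphaLISA after 16 hr, decreased signal indicating inhibition.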
An asterisk follows results filed as active; ? = inconclusive; . = not tested or not shown; [ ] = another dose, or the depositor's remark. Shown are actives, neighbours in structure and some others; about 19% of the full set was active somewhere. Unless noted, the call rests on the fitted dose curve; in most records, active means well fitted curve in the direction sought with a large enough effect; inconclusive means small, poorly fitted or top-dose-only effect, or another doubt; inactive means no such curve, though single readings can be large; an effect the other way counts as inactive or inconclusive. On the % scale 0 is the no-effect control and ±100 the full control effect.

SMILES | ELG1 DNA repair | Giardia killer | DT40 TDP1 CPT | TDP1 inh | TDP1 cell noCPT | IL-1B inflam inh
CCc1ccc(C2/C=C\CNC(c3ccccc3)C(=O)N2Cc2ccc(C)cc2)cc1 (stereo not given) | . | -4 | . | 10% | . | .
Cc1ccc(-n2nc(CO)c(C(=O)NCc3ccccn3)n2)cc1C | . | . | -17% | 5% | ? | .
CCOC(=O)c1ccc(NC(=O)CCCn2c(=O)c3cccn3c3ccccc32)cc1 | . | . | ? | 3% | ? | .
CC1=C(C(=O)N2CCCCCC2)CC(CC(=O)NC2CCCCC2)C(=O)N1Cc1ccc(C(C)(C)C)cc1 (stereo not given) | . | . | 15µM* | . | 21µM* | -73*
O=C(c1ccc([N+](=O)[O-])s1)N1CCN(c2ccccn2)CC1 | ? | ? | 23µM* | 6%[0.0935 µM] | 15µM* | 44
CCOC(=O)c1ccc(NC(=O)c2cccc(S(=O)(=O)N3c4ccccc4CC3C)c2)s1 (stereo not given) | 21µM* | -2 | 16µM* | 3% | 6.5µM* | 18
Cc1ccc(C(=O)Nc2ccc3nc(SCC(=O)N4CCc5ccccc54)sc3c2)cc1 | . | . | ? | 2% | ? | .
CCCCn1nnnc1C(C1CC1)N1CCN(C/C=C/c2ccccc2)CC1 (stereo not given) | . | . | ? | . | 16µM* | -20
O=C(NCCN1CCC(n2c(=O)[nH]c3ccccc32)CC1)c1ccc(F)c(C(F)(F)F)c1 | . | . | ? | . | 26µM* | ?
COc1ccc(Nc2nc(N3CCOCC3)nc(N3CCOCC3)n2)cc1Cl | 5.6µM* | 15 | ? | 5% | 21µM* | -58*
COc1cc(C2Nc3cccc4cccc(c34)N2)cc(OC)c1O | ? | -3 | 18µM* | 3% | ? | -90*
CC(=O)c1cccc(NC(=O)c2ccc3c(Cl)c4c(nc3c2)CCCC4)c1 | 11% | 1 | ? | -2% | 23µM* | -21
CCOc1ccc(CN(C)C(=O)CCl)cc1 | 4% | -7 | 2.9µM* | -5% | 2.9µM* | -102*
O=C(Nc1ccc2nc(SCC(=O)N3CCc4ccccc43)sc2c1)c1ccc(F)cc1 | . | . | 10µM* | 2% | 8.2µM* | .
CC(C)(C)OC(=O)C[C@H]1C/C=C\C[C@H](CC(=O)N(CCO)Cc2ccccc2)C(=O)N2CCC[C@H]2COC1=O | ? | 13 | 26µM* | 0% | ? | -19
Cc1cc(OCC(=O)NCC2CCC(C(=O)O)CC2)c2c(C)c(Cc3ccccc3)c(=O)oc2c1 (stereo not given) | 8% | 12 | -16% | . | -25% | 8
CC1(C)Cc2nc3oc4c(=O)n(CC(=O)Nc5ccccc5)cnc4c3cc2CO1 | 12% | -15 | -27% | 0% | -18% | 63
CCOc1cccc2cc(C(N)=O)c(=N)oc12 | -10% | -9 | -28% | 4% | -26% | 0
CCN(CC)c1ncnc2c1cnn2Cc1ccc(C)cc1 | 1% | 2 | ? | . | 12µM* | 1
Cc1cccc(Nc2nc(N)nc(N)c2N=O)c1 | . | 0 | 26µM* | . | 21µM* | -57*
CCc1nc2c(cnn2-c2ccc(F)cc2)c(=O)n1-c1ccc(N2CCC(C)CC2)cc1 | 16µM* | 17 | 16µM* | 5% | 15µM* | 9
CCN(CC)C(=O)CN1C(=O)/C(=C/c2ccccc2)SC1=S | 7% | 26 | 18µM* | . | 15µM* | -62*
COc1ccc(OC)c(NC(=O)NCCN2CCN(c3ccccc3)CC2)c1 | ? | -3 | ? | . | 14% | -25
CCOc1ccc(CN(C)C(C)C(=O)NCc2ccccc2)cc1 (stereo not given) | -5% | -7 | ? | . | ? | 11
Cc1nn(CCCC(=O)NCc2ccc(OC(C)C)cc2)c(=O)c2c1sc1ccccc12 | . | . | ? | 3% | ? | .
SMILES | ELG1 DNA repair | Giardia killer | DT40 TDP1 CPT | TDP1 inh | TDP1 cell noCPT | IL-1B inflam inh
COc1cccc(CNC(=O)c2cc(S(=O)(=O)N3CCCC3)cn2C)c1 | 5% | -14 | -23% | . | -5% | -13
CCC1C(=O)NCCN1Cc1ccc2c(c1)CN(Cc1cc(OC)c3c(c1)OCO3)CCO2 (stereo not given) | . | . | -9%[9.04 µM] | . | ? | .
O=C(N/N=C/c1cccs1)c1cc(-c2ccc(Cl)s2)[nH]n1 | 5% | -3 | -13% | ? | ? | ?
CCOC(=O)c1ccc2c(c1)N(CC(=O)Nc1ccc(C)cc1C)C(=O)c1ccccc1S2 | . | . | . | 2% | . | .
COC(=O)[C@@H]1CCCN1Cc1ccc2c(c1)CN(Cc1coc3ccccc3c1=O)CCO2 | . | . | 13%[9.04 µM] | . | -2% | .
Cc1ccc(-n2c(C)nc3c(cnn3-c3ccc(C)c(C)c3)c2=O)cc1C | 6% | -27 | 18µM* | 3% | 16µM* | 1
CCC1CCc2sc(C(=O)NCc3ccccn3)cc2C1 (stereo not given) | ? | -1 | 15µM* | 2% | 10µM* | -11
COc1ccc(C(C(=O)NC2CCCC2)N(C(=O)c2snc(-c3ccc(F)cc3)c2N)c2ccc(OC)cc2)cc1 (stereo not given) | -4% | 20 | 8.2µM* | 4% | 3.7µM* | -2
CCOC(=O)C1=C[C@@H](c2ccccc2)N(S(=O)(=O)c2ccc(C)cc2)[C@H]1c1cccc(Cl)c1 | . | . | ? | . | 23µM* | 12
CCCC(=O)OC1=CN(Cc2ccccc2)S(=O)(=O)c2ccccc21 | . | . | 3% | -3% | -22% | .
Cc1ccccc1-c1cc2nc(NCCCN(C)C)n(C)c(=O)c2s1 | . | . | ? | . | ? | -81*
Cc1cc(=O)n2[nH]c(NC(=O)c3cccc(Cl)c3)nc2n1 | . | . | -1% | 0% | ? | .
C=CC[C@@H](CC(=O)N[C@H](CO)Cc1ccccc1)C(=O)N[C@H](COC(=O)[C@@H](CC=C)CC(=O)OC(C)(C)C)Cc1ccccc1 | -6% | -19 | ? | 1% | ? | -52*
